What all share (conditions): mRNA level, 48 h; actives raise or lower the signal
Read-out in experiment [1]: Bcl-2 (BID) gene, BID (gene 637)
The experiment is described as follows: LTEA_HepaRG_BID: Life Technologies and Expression Analysis (LTEA) Assay for Bcl-2 (BID) gene using HepaRG (AID 2283476). Put shortly: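 Duplicate 48 h treatments of HepaRG cells in serum-free induction medium spanned 100 uM downward in half-log steps, 0.5% DMSO. Transcript change quantified by qRT-PCR against three housekeeping genes, fitted up or down versus DMSO.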

Read-out in experiment [2]: Caspase-3 (Homo sapiens) (UniProt P42574)
In words: LTEA_HepaRG_CASP3: Life Technologies and Expression Analysis (LTEA) Assay for cysteine-aspartic acid protease (CASP3) using HepaRG (AID 2283477). In short, it runs like this: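 Expression of CASP3 was quantified by TaqMan qRT-PCR against three housekeeping genes (ACTB, GAPDH, POLR2A), bidirectionally versus 0.5% DMSO. HepaRG cultures received compounds in duplicate, top 100 uM with half-log steps, for 48 h in serum-free induction medium.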

Read-out in experiment [3]: Cytochrome P450 (CYP24A1), CYP24A1 (gene 1591)
The experiment is described as follows: LTEA_HepaRG_CYP24A1: Life Technologies and Expression Analysis (LTEA) Assay for Cytochrome P450 (CYP24A1) using HepaRG (AID 2283478). Put shortly: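 mRNA of CYP24A1 quantified by TaqMan qRT-PCR (ACTB/GAPDH/POLR2A normalization) after 48 h chemical exposure of HepaRG cells, top concentration 100 uM, half-log steps, 0.5% DMSO vehicle, duplicates. Curves fitted bidirectionally against DMSO baseline.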

Read-out in experiment [4]: Cytochrome P450 (CYP1A2), CYP1A2 (gene 1544)
The experiment is described as follows: LTEA_HepaRG_CYP1A2: Life Technologies and Expression Analysis (LTEA) Assay for Cytochrome P450 (CYP1A2) using HepaRG (AID 2283479). Put shortly: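 CYP1A2 transcript measured by TaqMan qRT-PCR against three housekeeping genes after 48-hour chemical exposure of HepaRG cells. Eight-point half-log series topping at 100 uM in 0.5% DMSO, duplicates; gain or loss fitted relative to vehicle.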

Read-out in experiment [5]: cysteine-aspartic acid protease (CASP8), CASP8 (gene 841)
In words: LTEA_HepaRG_CASP8: Life Technologies and Expression Analysis (LTEA) Assay for cysteine-aspartic acid protease (CASP8) using HepaRG (AID 2283480). Put shortly:
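CASP8 transcript measured by TaqMan qRT-PCR with ACTB/GAPDH/POLR2A normalization, after 48 h chemical exposure of HepaRG cells in serum-free induction medium. Eight concentrations, top 100 uM, half-log steps, 0.5% DMSO vehicle; fits in both directions versus DMSO.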

Read-out in experiment [6]: Cytochrome P450 2C19 (Homo sapiens) (UniProt P33261)
The experiment is described as follows: LTEA_HepaRG_CYP2C19: Life Technologies and Expression Analysis (LTEA) Assay for CYP2C19 using HepaRG (AID 2283482). In short, it runs like this: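 CYP2C19 transcript levels by qRT-PCR, normalized to three housekeeping genes, in HepaRG cells after 48 h chemical exposure. Eight-point half-log series topping at 100 uM, 0.5% DMSO vehicle. Increases and decreases both fitted against DMSO.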

Read-out in experiment [7]: CYP2C8 (gene 1558)
The experiment is described as follows: LTEA_HepaRG_CYP2C8: Life Technologies and Expression Analysis (LTEA) Assay for CYP2C8 using HepaRG (AID 2283483). Put shortly: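 CYP2C8 expression measured by TaqMan qRT-PCR and normalized to three housekeeping genes. HepaRG cultures were treated for 48 h with an eight-point half-log series topping at 100 uM, vehicle 0.5% DMSO, duplicates; fitted both directions against DMSO.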

Read-out in experiment [8]: CYP2C9 (gene 1559)
In words: LTEA_HepaRG_CYP2C9: Life Technologies and Expression Analysis (LTEA) Assay for CYP2C9 using HepaRG (AID 2283484). Put shortly: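 CYP2C9 transcript level, quantified by TaqMan qRT-PCR against three housekeeping genes, was fitted bidirectionally relative to 0.5% DMSO. HepaRG cultures were treated 48 h, in duplicate, at eight half-log concentrations topping at 100 uM.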

Read-out in experiment [9]: CYP2E1 (gene 1571)
In words: LTEA_HepaRG_CYP2E1: Life Technologies and Expression Analysis (LTEA) Assay for CYP2E1 using HepaRG (AID 2283485). In short, it runs like this: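 CYP2E1 transcript measured by Fluidigm qRT-PCR against three housekeeping genes in human HepaRG cells treated 48 h (top 100 uM, half-log steps, 0.5% DMSO vehicle). Gain or loss fitted relative to DMSO baseline.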

Read-out in experiment [10]: CYP4A11 (gene 1579)
In words: LTEA_HepaRG_CYP4A11: Life Technologies and Expression Analysis (LTEA) Assay for CYP4A11 using HepaRG (AID 2283486). Put shortly: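 Readout is CYP4A11 transcript level by qRT-PCR, normalized to three housekeeping genes and fitted bidirectionally against 0.5% DMSO. Human HepaRG cells were treated 48 h, in duplicate, with an 8-point half-log series topping at 100 uM.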

Read-out in experiment [11]: Cytochrome P450 3A4 (Homo sapiens) (UniProt P08684)
The experiment is described as follows: LTEA_HepaRG_CYP3A4: Life Technologies and Expression Analysis (LTEA) Assay for CYP3A4 using HepaRG (AID 2283487). In short, it runs like this:
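HepaRG, 48 h exposure, 8-pt CRC from 100 uM (half-log), 0.5% DMSO, duplicates; serum-free induction medium. Readout: CYP3A4 mRNA, qRT-PCR, ACTB/GAPDH/POLR2A normalization. Bidirectional fit vs DMSO.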

Read-out in experiment [12]: DNA damage-inducible transcript 3 (DDIT3), DDIT3 (gene 1649)
In words: LTEA_HepaRG_DDIT3: Life Technologies and Expression Analysis (LTEA) Assay for DNA damage-inducible transcript 3 (DDIT3) using HepaRG (AID 2283488). Put shortly:
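DDIT3 transcript was quantified by qRT-PCR with ACTB/GAPDH/POLR2A normalization after 48 h chemical treatment of differentiated HepaRG cells in 0.5% DMSO. Dosing was eight-point, half-log, top 100 uM, duplicate wells. Curves fitted bidirectionally versus DMSO.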

Read-out in experiment [13]: Pro-epidermal growth factor (Homo sapiens) (UniProt P01133)
In words: LTEA_HepaRG_EGF: Life Technologies and Expression Analysis (LTEA) Assay for Epidermal growth factor (EGF) using HepaRG (AID 2283489). In short, it runs like this: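 EGF transcript measured by Fluidigm TaqMan qRT-PCR with three housekeeping genes for normalization, 48 h after dosing HepaRG cultures in duplicate (top 100 uM, half-log steps, 0.5% DMSO vehicle). Gain or loss relative to DMSO fitted.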

Read-out in experiment [14]: Early growth response protein 1 (EGR1) transcription factor, EGR1 (gene 1958)
The experiment is described as follows: LTEA_HepaRG_EGR1: Life Technologies and Expression Analysis (LTEA) Assay for Early growth response protein 1 (EGR1) transcription factor using HepaRG (AID 2283490). Put shortly: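 EGR1 transcript levels quantified by qRT-PCR (Fluidigm arrays) against three housekeeping genes after 48 h chemical exposure of HepaRG cells. Eight-point half-log series topping at 100 uM, 0.5% DMSO vehicle, analyzed for gain or loss.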

Read-out in experiment [15]: Ezrin (EZR), EZR (gene 7430)
The experiment is described as follows: LTEA_HepaRG_EZR: Life Technologies and Expression Analysis (LTEA) Assay for Ezrin (EZR) using HepaRG (AID 2283491). In short, it runs like this: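 Read-out is EZR transcript level by qRT-PCR, normalized to three housekeeping genes and fitted bidirectionally against the DMSO control. Human HepaRG cells received test chemicals for 48 h at eight half-log concentrations up to 100 uM in 0.5% DMSO.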

Read-out in experiment [16]: Cytochrome P450 3A7 (Homo sapiens) (UniProt P24462)
In words: LTEA_HepaRG_CYP3A7: Life Technologies and Expression Analysis (LTEA) Assay for CYP3A7 using HepaRG (AID 2283492). Put shortly: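 CYP3A7 transcript measured by qRT-PCR (ACTB, GAPDH, POLR2A normalization) after 48 h chemical exposure of HepaRG cells in duplicate. Eight half-log concentrations, maximum 100 uM, 0.5% DMSO vehicle; bidirectional curve fitting against DMSO baseline.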

Read-out in experiment [17]: CYP3A5 (gene 1577)
The experiment is described as follows: LTEA_HepaRG_CYP3A5: Life Technologies and Expression Analysis (LTEA) Assay for CYP3A5 using HepaRG (AID 2283493). In short, it runs like this:
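mRNA levels were quantified by qRT-PCR on Fluidigm arrays and normalized to three housekeeping genes. Differentiated HepaRG cells received 48 h exposure (top 100 uM, half-log steps, 0.5% DMSO vehicle, duplicate); bidirectional fitting versus DMSO.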

Read-out in experiment [18]: Fatty Acid-Binding Protein 1 (FABP1), FABP1 (gene 2168)
The experiment is described as follows: LTEA_HepaRG_FABP1: Life Technologies and Expression Analysis (LTEA) Assay for Fatty Acid-Binding Protein 1 (FABP1) using HepaRG (AID 2283494). In short, it runs like this:
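FABP1 expression by TaqMan qRT-PCR, normalised to three housekeeping genes, in HepaRG cells after 48 h chemical treatment. Eight-point half-log series topping at 100 uM in 0.5% DMSO, duplicates; gain or loss fitted relative to vehicle.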

Read-out in experiment [19]: Cytochrome P450 4A22 (Homo sapiens) (UniProt Q5TCH4)
The experiment is described as follows: LTEA_HepaRG_CYP4A22: Life Technologies and Expression Analysis (LTEA) Assay for Cytochrome P450 4A22 (CYP4A22) using HepaRG (AID 2283495). Put shortly: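 Gene expression measured by qRT-PCR against three housekeeping genes (ACTB, GAPDH, POLR2A), with gain or loss fitted relative to 0.5% DMSO vehicle. HepaRG cultures received 48 h chemical treatment, top concentration 100 uM, half-log steps, duplicate wells.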

Read-out in experiment [20]: Cytochrome P450 (CYP2B6), CYP2B6 (gene 1555)
In words: LTEA_HepaRG_CYP2B6: Life Technologies and Expression Analysis (LTEA) Assay for Cytochrome P450 (CYP2B6) using HepaRG (AID 2283481). Put shortly: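 CYP2B6 transcript level quantified by qRT-PCR against three housekeeping genes, fitted bidirectionally relative to DMSO. HepaRG cultures received chemicals for 48 h, 8-point half-log series from 100 uM in 0.5% DMSO, duplicate wells, serum-free induction medium.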

Activity calls are given as the source filed them. How the source made its calls: active means hit-call score of the fitted dose curve at least 0.9, where 1 is the maximum; inactive means score below 0.9.

Cytochrome P450 2C19 (Homo sapiens), sequence (P33261 whole entry, looked up): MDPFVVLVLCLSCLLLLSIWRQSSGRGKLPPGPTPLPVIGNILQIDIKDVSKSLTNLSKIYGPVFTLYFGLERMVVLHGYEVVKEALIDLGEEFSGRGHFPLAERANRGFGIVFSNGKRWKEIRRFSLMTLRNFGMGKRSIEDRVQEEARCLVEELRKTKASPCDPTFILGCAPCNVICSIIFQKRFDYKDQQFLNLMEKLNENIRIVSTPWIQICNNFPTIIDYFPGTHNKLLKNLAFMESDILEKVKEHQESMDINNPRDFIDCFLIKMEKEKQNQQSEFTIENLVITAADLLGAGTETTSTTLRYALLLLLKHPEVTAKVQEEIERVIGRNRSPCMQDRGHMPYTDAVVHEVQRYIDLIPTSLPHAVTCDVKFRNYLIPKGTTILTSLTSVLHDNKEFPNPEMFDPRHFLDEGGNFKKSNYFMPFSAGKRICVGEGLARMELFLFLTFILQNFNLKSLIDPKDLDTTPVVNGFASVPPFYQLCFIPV
Cytochrome P450 3A7 (Homo sapiens), sequence (P24462 whole entry, looked up): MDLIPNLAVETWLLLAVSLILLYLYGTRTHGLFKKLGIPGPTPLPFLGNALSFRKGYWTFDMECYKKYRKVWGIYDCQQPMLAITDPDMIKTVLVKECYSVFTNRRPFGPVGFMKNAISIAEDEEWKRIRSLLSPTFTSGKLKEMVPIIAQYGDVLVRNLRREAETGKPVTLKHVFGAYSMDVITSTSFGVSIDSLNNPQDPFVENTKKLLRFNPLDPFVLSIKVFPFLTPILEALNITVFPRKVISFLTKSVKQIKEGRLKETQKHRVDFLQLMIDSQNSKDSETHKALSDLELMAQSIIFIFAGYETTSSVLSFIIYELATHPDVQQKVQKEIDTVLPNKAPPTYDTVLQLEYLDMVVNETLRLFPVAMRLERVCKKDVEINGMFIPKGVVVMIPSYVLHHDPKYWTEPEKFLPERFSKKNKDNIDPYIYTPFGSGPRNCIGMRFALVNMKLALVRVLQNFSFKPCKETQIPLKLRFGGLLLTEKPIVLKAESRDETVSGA
Caspase-3 (Homo sapiens), sequence (P42574 whole entry, looked up): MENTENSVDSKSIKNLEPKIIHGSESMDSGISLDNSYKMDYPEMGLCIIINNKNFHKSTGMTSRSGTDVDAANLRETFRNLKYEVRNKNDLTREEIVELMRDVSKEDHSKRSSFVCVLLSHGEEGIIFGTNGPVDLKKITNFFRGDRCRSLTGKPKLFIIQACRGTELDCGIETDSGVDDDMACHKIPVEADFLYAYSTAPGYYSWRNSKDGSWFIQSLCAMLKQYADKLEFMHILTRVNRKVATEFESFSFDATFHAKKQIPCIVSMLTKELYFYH
Cytochrome P450 3A4 (Homo sapiens), sequence (P08684 whole entry, looked up): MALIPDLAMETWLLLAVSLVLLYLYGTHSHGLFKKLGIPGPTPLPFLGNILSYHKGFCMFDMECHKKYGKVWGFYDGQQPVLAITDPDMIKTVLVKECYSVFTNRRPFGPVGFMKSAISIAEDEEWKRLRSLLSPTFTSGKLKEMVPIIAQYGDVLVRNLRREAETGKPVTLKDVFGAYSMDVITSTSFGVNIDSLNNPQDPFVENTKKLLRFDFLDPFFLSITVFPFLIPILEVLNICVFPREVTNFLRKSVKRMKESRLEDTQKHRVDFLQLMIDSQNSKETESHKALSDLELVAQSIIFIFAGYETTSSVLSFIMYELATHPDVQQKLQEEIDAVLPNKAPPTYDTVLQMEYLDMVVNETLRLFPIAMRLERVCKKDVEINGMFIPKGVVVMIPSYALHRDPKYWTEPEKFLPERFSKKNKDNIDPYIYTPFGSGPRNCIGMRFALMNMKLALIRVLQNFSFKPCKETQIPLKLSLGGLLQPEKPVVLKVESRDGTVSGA

A word on the AC50: it is the midpoint of the concentration-response curve, whichever way the signal moves. Take `O=P(OC(CCl)CCl)(OC(CCl)CCl)OC(CCl)CCl`: the AC50 in experiment [1] was 0.232 µM (active); in experiment [4], 80 µM (active); in [5], 0.209 µM (active); in experiment [6], 84.9 µM (active); in experiment [7], 89.6 µM (active); in [8], 76.3 µM (active). The AC50 is 56 µM (active) in experiment [9]; 67.8 µM (active) in experiment [10]; 88.5 µM (active) in experiment [11]; 79.1 µM (active) in [12]; 88.8 µM (active) in experiment [13]; 91.6 µM (active) in experiment [14]. Moreover, the AC50 is 89.1 µM (active) in experiment [15], 9.92 µM (active) in experiment [16], 72.9 µM (active) in [18] and 79 µM (active) in experiment [19]. Further, the call in experiment [2], in [3] and in experiment [17] was inactive.
With `CCc1cc(SCc2sc(-c3ccc(C(F)(F)F)cc3)nc2CN2CCN(c3ccc(OC)cc3)CC2)ccc1OCC(=O)O`, the AC50 in experiment [1] is 0.206 µM (active); in experiment [5], 15.8 µM (active); in [20] it was 7.48 µM (active); in experiment [6] it was 7.52 µM (active); in experiment [8], 76.6 µM (active); in [9] it was 75.4 µM (active). In addition, the AC50 in experiment [10] is 74.7 µM (active); in experiment [11], 7.66 µM (active); in [14], 51.9 µM (active); in [15] it was 94.3 µM (active); in experiment [16] it was 8.73 µM (active); in experiment [17], 10.9 µM (active). For the same compound, the results for the AC50 in experiment [18] and in experiment [19] were 76.8 µM (active) and 8.62 µM (active), respectively. For the same compound, the result in experiment [2], in [3], in experiment [4], in experiment [7] and in experiment [13] was inactive.
Turning to `COc1cccc(-c2ccc(/C=C\CN3CCCCCC3)cc2Cl)c1`, the result in experiment [1], in [2], in experiment [3], in experiment [5] and in experiment [13] was inactive. Besides, the AC50 in [4] is 69.9 µM (active); in [20], 77.3 µM (active); in experiment [6], 74.9 µM (active); in experiment [7], 74.1 µM (active); in [8] it was 70.8 µM (active); in [9], 61.8 µM (active). Also, the AC50 in [10] was 85.4 µM (active); in experiment [11] it was 76.3 µM (active); in experiment [14] it was 72.7 µM (active); in experiment [15] it was 45.2 µM (active); in experiment [16] it was 81.9 µM (active); in [17], 8.98 µM (active). Besides, the AC50 in experiment [18] is 84.1 µM (active); in experiment [19] it was 84.4 µM (active).
For `CC(C)=CCC/C(C)=C\CO`, the outcome in experiment [1], in experiment [2], in [5], in [13], in [14] and in experiment [15] was inactive. Moreover, the compound was called inactive in experiment [18].
As for `O=C1OC(=O)C2C3C=CC(C3)C12` (configuration not stated), the outcome in [1], in experiment [2], in [3], in experiment [4], in experiment [5] and in experiment [20] was inactive. Besides, the result in experiment [6], in [7], in experiment [8], in experiment [9], in [10] and in [11] was inactive. Besides, the call in experiment [13], in [14], in [15], in experiment [16], in experiment [18] and in [19] was inactive.

The values above are taken from PubChem BioAssay (EPA / NIEHS).
